HepG2 tox-1: kills HepG2 cells in TGF-b inhibitor counter-screen. AID 588856. Potency, µM (titrated, usually from 46.1 µM), actives largely listed as cytotoxic. HepG2 CAGA-GFP viability, ATP luminescence, 18 h. hit rate 0.76% among 410,000
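CellTiter-Glo luminescence gave cytotoxicity after 18 hours at 37 degrees C. The cells were HepG2 CAGA-GFP in 1% FBS DMEM, stimulated with 500 pg/mL TGF-beta after compound addition. %Activity was normalised to no-cell wells (complete cell-killing) and DMSO (no toxicity), and curves were fitted and classified.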
HT1080 IDH1KD tx: kills HT-1080 cells with IDH1 knockdown. Potency, µM (doses to about 46.1 µM), hits mostly cytotoxic. HT-1080 IDH1 knockdown viability, ATP luminescence, 48 h. hit rate 2% among 360,000. AID 686971
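Using the IDH1-knockdown HT-1080 line run in the same batch and compound series as the NT line, viability after 48 h at 37 °C was determined by CellTiter-Glo luminescence and expressed as % activity.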
ATXN2 expr inh: reduces ATXN2 reporter expression in HEK-293 cells; HEK-293 ATXN2-luciferase reporter, luminescence, 24 h; Potency, µM (series often up to 57 µM), actives largely listed as inhibitors; hit rate 0.72% among 360,000; further: nearly all actives have a fitted effect of over 55% in size
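ATXN2-luciferase reporter cells (luciferase flanked by upstream and downstream ATXN2 gene portions) were treated 24 h at 37 °C with compounds at up to 57 uM. SteadyGlo luminescence gave expression; GF-AFC fluorescence gave viability.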
S2 tox: reduces viability in counter-screen for ATXN expression inhibitors. S2 cells (HEK-293 line with an ATXN2-luciferase reporter) viability, CellTiter-Fluor protease fluorescence, 24 h. Potency, µM (highest dose often 56.7 µM), actives largely listed as cytotoxic. hit rate 0.49% among 400,000; further: nearly all actives have a fitted effect of over 40% in size
TGFb inhibitor: blocks TGF-b signaling. HepG2 CAGA-GFP TGF-b/SMAD3 reporter, GFP fluorescence, 18 h; TGF-beta stimulated, 500 pg/mL final. Potency, µM (titrated, usually from 46.1 µM), actives largely listed as inhibitors. hit rate 1.2% among 410,000. AID 588855; further: nearly all actives have a fitted effect of over 65% in size
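Inhibition was scored as loss of TGF-beta-induced (500 pg/mL final, 18 hours, 37 degrees C) GFP in HEPG2 cells carrying a CAGA-GFP reporter, in DMEM with 1% FBS. Well GFP was summed per cell; Activity was normalised to unstimulated and stimulated DMSO wells, then concentration-response fitting.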
HT1080NT lethal: kills 2HG-producing HT-1080-NT fibrosarcoma cells | AID 686970 | HT-1080-NT fibrosarcoma viability, CellTiter-Glo ATP luminescence, 48 h | Potency, µM (doses to about 46.1 µM), actives largely listed as cytotoxic | hit rate 1.6% among 360,000;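 further: NT is the 2HG producing partner of a matched IDH1 knockdown line; nearly all actives have a fitted effect of over 55% in size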
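Fibrosarcoma NT cells, 750 per well in 5% FBS RPMI, were exposed to compound for 48 hours. Viability: CellTiter-Glo luminescence.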
TGFb CAGA inh: TGF-b pathway inhibition, cherry-pick retest | shares compounds with TGFb inhibitor | HepG2 CAGA-GFP TGF-b reporter, GFP fluorescence, 18 h; cells stimulated with TGF-beta, 500 pg/mL | Potency, µM (highest dose often 46.1 µM), usual class: inhibitors | hit rate 63% among 1,600 | AID 720534; further: nearly all actives have a fitted effect of over 65% in size
HepG2 tox-2: counter-screen for TGF-b inhibitors: cytotoxicity in HepG2 cells | shares compounds with TGFb inhibitor | HepG2 CAGA-GFP viability, ATP luminescence, 18 h; cells stimulated with TGF-beta, 500 pg/mL | Potency, µM (doses to about 46.1 µM), usual class: inhibitors | hit rate 27% among 1,600 | AID 720535; further: nearly all actives have a fitted effect of over 70% in size
TGFb CCL64 inh: blocks TGF-b signaling in CCL64 reporter cells. shares compounds with TGFb inhibitor. CCL64 CAGA-GFP reporter, TGF-b stimulated, GFP fluorescence, 18 h. Potency, µM (top dose mostly 46.1 µM), actives largely listed as inhibitors. hit rate 41% among 1,600; further: nearly all actives have a fitted effect of over 65% in size
TGFb COP inh: blocks TGF-b signaling in HepG2 COP reporter | shares compounds with TGFb inhibitor | HepG2 COP-GFP TGF-b reporter, GFP fluorescence, 18 h; cells stimulated by added recombinant TGF-beta | Potency, µM (highest dose often 46.1 µM), hits mostly inhibitors | hit rate 3% among 1,600; further: nearly all actives have a fitted effect of over 70% in size
A number is an active result; i = inactive; ? = inconclusive; nt = no result given. Sampled rows, rich in hits. Any-hit rate of the full collection: about 3.8%. The call rests on the fitted dose curve; in most records, active means well fitted curve in the direction sought with a large enough effect; inconclusive means small, poorly fitted or top-dose-only effect, or another doubt; inactive means no such curve, though single readings can be large; an effect the other way counts as inactive or inconclusive.

SMILES | HepG2 tox-1 | HT1080 IDH1KD tx | ATXN2 expr inh | S2 tox | TGFb inhibitor | HT1080NT lethal | TGFb CAGA inh | HepG2 tox-2 | TGFb CCL64 inh | TGFb COP inh
COc1cccc(Nc2nc(NCC3CCCO3)c3ccccc3n2)c1 (stereo not given) | 10µM | ? | ? | ? | 6.3µM | i | ? | ? | 21µM | i
CN(C)c1ncnc2c1ccn2C1OC(CO)C(O)C1O (stereo not given) | 0.13µM | 2.6µM | i | i | 0.22µM | 4.1µM | 0.23µM | 1.3µM | 6.5µM | i
CC(Nc1nc(-c2ccc(F)cc2)cs1)c1nc2cc(C(F)(F)F)ccc2n1CCOCCO (stereo not given) | i | i | i | i | i | i | nt | nt | nt | nt
CN(C)c1nc(CN2CCCCC2c2cccnc2)nc2ccccc12 (stereo not given) | nt | nt | nt | i | nt | nt | nt | nt | nt | nt
COc1cc(OC)c(OC)cc1CNc1cc(C)ccc1OC | i | i | i | i | ? | ? | 6.5µM | i | i | i
COc1ccc(N(C(=O)CCl)C(C(=O)NCCc2ccccc2)c2cccs2)cc1Cl (stereo not given) | i | 5.8µM | 1.8µM | 1.4µM | 7.9µM | 18µM | 4.6µM | 5.2µM | 2.1µM | 21µM
O=C(N[C@@H]1C/C=C\C[C@@H](CC(=O)N(CCO)Cc2ccccc2)C(=O)NC[C@H](c2ccccc2)OC1=O)OCC1c2ccccc2-c2ccccc21 | i | i | ? | ? | ? | ? | nt | nt | nt | nt
CCn1nc(C)cc1C(=O)NCC1Cc2cc(C)cc(-c3ccccc3C(=O)OC)c2O1 (stereo not given) | nt | nt | nt | i | nt | nt | nt | nt | nt | nt
NC1=NC[C@H](Cc2ccc(O)cc2)N1CCc1cc(C(F)(F)F)cc(C(F)(F)F)c1 | i | i | i | i | 1.1µM | i | i | i | i | i
Cc1onc(-c2ccccc2)c1C(=O)Nc1ccccc1N1CCOCC1 | i | i | i | i | ? | i | nt | nt | nt | nt
COCc1cc(S(=O)c2ccc(Cl)cc2)nc(C)n1 (stereo not given) | i | ? | i | ? | ? | ? | ? | ? | 7.3µM | i
COc1ccc(CN2CCN(c3ncnc4scc(-c5ccc(F)cc5)c34)CC2)cc1 | i | i | ? | i | 11µM | i | 21µM | ? | ? | i
COc1ccc(S(=O)(=O)n2nc(-c3ccc(Cl)cc3)cc2N)cc1 | i | 18.4µM | i | ? | 12.6µM | 18.4µM | ? | ? | ? | i
Nc1cc(Cl)ccc1Oc1ccccc1 | i | i | i | i | i | i | nt | nt | nt | nt
CCCCCCCN(c1ccccc1)[C@@H]1C[C@H]2CCCC(=O)N3CC[C@@H](C1)[C@@H]23 | 11µM | i | ? | nt | 10µM | i | ? | ? | 21µM | 21µM
COCCNc1nc(NCc2cccs2)nc2ccsc12 | i | i | i | i | 13µM | i | 6.5µM | ? | ? | i
CCCCC(=O)Nc1nnc(SCC(=O)NC2CCCC2)s1 | i | i | i | i | i | i | nt | nt | nt | nt
Cc1ccc(NC(=O)N2CCN(C(=O)c3nsc4ccccc34)CC2)cc1C | i | nt | nt | nt | i | nt | nt | nt | nt | nt
CC(Oc1ccc(Cl)cc1Cl)C(=O)NC1=NN(c2ccccc2)C(=O)C1 (stereo not given) | i | ? | i | i | 18µM | i | ? | ? | ? | i
COc1ccc(C(=O)Nc2ccc3[nH]ccc3c2)cc1OC | i | i | i | i | i | i | nt | nt | nt | nt

Compound activity (PubChem BioAssay)
